Experiment [1] in a line: antimalarial activity against Dd2 strain (AID 2302;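 active = growth inhibition above 50% at the single 2 µM test dose, taken to imply half-maximal potency below 2 µM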;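 also: 0% = DMSO untreated growth and 100% = chloroquine plus artemisinin killed control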). The conditions noted are these: P. falciparum Dd2 in RBCs, LDH growth readout, 72 h; at 2 µM; hits give high values.
Experiment [2] is described as follows: human hepatoma cell viability loss – ATP luminescence, cytotoxicity control for P. falciparum antimalarial project, primary screen (AID 2303;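 active = inhibition above 50%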;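 also: 0% = DMSO wells and 100% = digitonin-killed cells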). The settings on record: HepG2 viability, 24-48 h, at 10 µM, hits give high values.
Experiment [3] has as its target L-lactate dehydrogenase (Plasmodium falciparum (isolate CDC / Honduras)) (UniProt Q27743). Kind of experiment: PfLDH activity inhibition – cell lysate, 3D7 strain, counter-screen for P. falciparum growth inhibition project (AID 2304).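 Also: 0% = vehicle and 100% = reference inhibitor.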 The settings on record: P. falciparum 3D7 crude extract, LDH APAD/NBT absorbance; at 2 µM; hits give high values.
Experiment [4] can be described thus: inhibition of 3D7 malaria parasite growth – strain 3D7 (AID 2306).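 Also: 0% = DMSO wells and 100% = chloroquine plus artemisinin control wells.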 The settings on record: P. falciparum 3D7 erythrocytic growth, LDH absorbance, 72 h; at 2 µM; hits give high values.
Experiment [5] deals with Calcium-dependent protein kinase 1 (Plasmodium falciparum (isolate 3D7)) (UniProt P62344). Kind of experiment: PfCDPK1 kinase inhibitors, biochemical, TCAMS library (AID 1159585; cut-off not given, nearly all actives have IC50 up to about 0.98 µM;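 also: inhibitors leave more ATP so luminescence rises with inhibition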). The conditions noted are these: recombinant PfCDPK1, Kinase-Glo ATP depletion luminescence. In general terms: Kinase-Glo reads ATP consumption through a luciferase reaction.
Chain of Calcium-dependent protein kinase 1 (Plasmodium falciparum (isolate 3D7)) (P62344 whole entry, looked up): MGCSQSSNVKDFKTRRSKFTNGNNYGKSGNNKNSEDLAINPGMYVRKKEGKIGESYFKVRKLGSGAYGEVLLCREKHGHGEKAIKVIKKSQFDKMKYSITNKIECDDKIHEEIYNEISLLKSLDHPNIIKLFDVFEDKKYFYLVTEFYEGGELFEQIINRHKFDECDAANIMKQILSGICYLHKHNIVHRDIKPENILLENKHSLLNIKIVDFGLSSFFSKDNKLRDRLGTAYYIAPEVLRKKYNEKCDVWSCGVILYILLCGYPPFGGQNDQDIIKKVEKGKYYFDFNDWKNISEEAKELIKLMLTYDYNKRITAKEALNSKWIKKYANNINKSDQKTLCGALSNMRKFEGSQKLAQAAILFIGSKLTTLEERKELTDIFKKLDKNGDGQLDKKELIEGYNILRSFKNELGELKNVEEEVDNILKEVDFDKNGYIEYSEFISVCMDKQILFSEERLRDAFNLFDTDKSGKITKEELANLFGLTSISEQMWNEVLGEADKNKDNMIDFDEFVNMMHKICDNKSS
Experiment [6] concerns the target Plasmodium falciparum protein kinase 6 (PK6, PF3D7_1337100) (UniProt Q8IDW1). Kind of experiment: PfPK6 kinase inhibitors, biochemical, TCAMS library (AID 1159586). The conditions noted are these: recombinant PfPK6, Kinase-Glo ATP depletion luminescence.
In experiment [7] the target is Protein kinase 7 (PK7), Plasmodium falciparum 3D7 (PF3D7_0213400) (UniProt Q7YTF7). The experiment is described as follows: inhibition of Plasmodium PK7 catalytic activity – biochemical, TCAMS antimalarial set, Kinase-Glo luminescence (AID 1159587). The settings on record: recombinant PfPK7, Kinase-Glo ATP depletion luminescence.
Chain of Protein kinase 7 (PK7), Plasmodium falciparum 3D7 (PF3D7_0213400) (Q7YTF7 1-343): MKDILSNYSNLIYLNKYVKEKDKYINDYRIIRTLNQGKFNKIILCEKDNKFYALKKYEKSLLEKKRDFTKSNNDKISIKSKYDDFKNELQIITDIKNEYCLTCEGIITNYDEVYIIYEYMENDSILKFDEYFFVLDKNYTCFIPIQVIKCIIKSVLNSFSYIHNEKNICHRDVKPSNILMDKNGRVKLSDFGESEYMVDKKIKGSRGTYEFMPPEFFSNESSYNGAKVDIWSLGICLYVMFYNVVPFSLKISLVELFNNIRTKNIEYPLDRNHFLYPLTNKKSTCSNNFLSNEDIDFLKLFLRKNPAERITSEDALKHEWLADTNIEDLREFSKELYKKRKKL
Experiment [8] deals with Calcium-dependent protein kinase 4 (Plasmodium falciparum (isolate 3D7)) (UniProt Q8IBS5). Kind of experiment: PfCDPK4 kinase inhibitors, biochemical, TCAMS library (AID 1159588; cut-off not given, nearly all actives have IC50 up to about 0.91 µM). The conditions noted are these: recombinant PfCDPK4, Kinase-Glo ATP depletion luminescence.
Chain of Calcium-dependent protein kinase 4 (Plasmodium falciparum (isolate 3D7)) (Q8IBS5 whole entry, looked up): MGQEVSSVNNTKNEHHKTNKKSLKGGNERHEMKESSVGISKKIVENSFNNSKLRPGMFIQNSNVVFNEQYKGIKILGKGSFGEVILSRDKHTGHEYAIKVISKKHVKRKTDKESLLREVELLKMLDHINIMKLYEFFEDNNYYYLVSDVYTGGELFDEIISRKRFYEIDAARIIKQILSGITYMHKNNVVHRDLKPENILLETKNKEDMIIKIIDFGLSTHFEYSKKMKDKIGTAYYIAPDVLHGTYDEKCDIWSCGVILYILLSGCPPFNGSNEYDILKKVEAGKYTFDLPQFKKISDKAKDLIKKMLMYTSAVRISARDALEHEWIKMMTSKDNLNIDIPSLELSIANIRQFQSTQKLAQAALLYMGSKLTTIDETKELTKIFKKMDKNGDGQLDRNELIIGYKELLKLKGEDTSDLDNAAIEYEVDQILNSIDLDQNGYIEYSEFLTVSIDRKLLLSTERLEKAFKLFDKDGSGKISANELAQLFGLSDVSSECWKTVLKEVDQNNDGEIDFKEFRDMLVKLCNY

Molecules are shown by their SMILES. A number with no mark means an inactive call. For some of these results: Results with a measured potency or affinity are listed apart. Calls of active or inactive are those of the source. Unless noted, no rule for the calls is given here.

As a reminder, the inhibition is the drop in the measured response relative to a control, in per cent.

Chain of L-lactate dehydrogenase (Plasmodium falciparum (isolate CDC / Honduras)) (Q27743 whole entry, looked up): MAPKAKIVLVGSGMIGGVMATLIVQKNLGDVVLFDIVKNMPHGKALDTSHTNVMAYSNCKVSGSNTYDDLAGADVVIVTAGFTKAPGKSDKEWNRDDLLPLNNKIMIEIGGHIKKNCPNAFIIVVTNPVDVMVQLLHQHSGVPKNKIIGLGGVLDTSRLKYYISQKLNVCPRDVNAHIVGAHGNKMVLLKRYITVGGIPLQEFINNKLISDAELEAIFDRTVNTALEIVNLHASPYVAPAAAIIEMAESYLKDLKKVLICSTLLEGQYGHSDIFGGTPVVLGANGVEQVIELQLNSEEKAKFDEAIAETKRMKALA
Chain of Plasmodium falciparum protein kinase 6 (PK6, PF3D7_1337100) (Q8IDW1 1-305): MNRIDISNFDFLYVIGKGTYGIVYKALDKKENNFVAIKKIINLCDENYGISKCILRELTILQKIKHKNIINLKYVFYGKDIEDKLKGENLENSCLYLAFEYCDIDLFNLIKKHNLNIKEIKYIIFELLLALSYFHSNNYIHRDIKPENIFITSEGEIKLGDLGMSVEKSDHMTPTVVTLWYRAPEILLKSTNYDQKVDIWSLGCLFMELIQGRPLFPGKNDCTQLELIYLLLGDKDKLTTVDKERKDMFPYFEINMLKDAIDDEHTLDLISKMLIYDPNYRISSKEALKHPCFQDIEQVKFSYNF

Consider `c1ccc(CN2CCC(NCc3ccccc3-c3ccc(CNCc4ccc5c(c4)OCO5)cc3)CC2)cc1`, for which the growth inhibition was 49% in experiment [1] and 102% (active) in experiment [4]. Moreover, the inhibition in experiment [2] is 26%; in experiment [3], 3%. In addition, the result in experiment [5], in experiment [6], in experiment [7] and in experiment [8] was inactive.

Consider `O=C(Cc1cn(-c2ccccc2)nc1-c1ccc(Cl)cc1)Nc1nccs1`, for which the growth inhibition is 8% in experiment [1] and 88% (active) in experiment [4]. For the same compound, the inhibition in experiment [2] was 9%; in experiment [3], 1%. The result in experiment [5], in experiment [6], in experiment [7] and in experiment [8] was inactive.

As for `Fc1ccc(-c2cc3ncnc(N4CCN(CCN5CCCC5)CC4)c3s2)cc1`, the growth inhibition in experiment [1] was 40%; in experiment [4], 98% (active). Besides, the values for the inhibition in experiment [2] and in experiment [3] were 25% and -1%, respectively. Moreover, the result in experiment [5], in experiment [6], in experiment [7] and in experiment [8] was inactive.

Regarding `CCCNC(=O)c1cncc(-c2ccc(CNCCCc3ccccc3)cc2)c1`, the growth inhibition is 29% in experiment [1] and 101% (active) in experiment [4]. The inhibition in experiment [2] was -13%; in experiment [3], 0%. For the same compound, the outcome in experiment [5], in experiment [6], in experiment [7] and in experiment [8] was inactive.

Consider `Cn1nc(-c2cccc(CN[C@@H]3CCc4ccc(O)cc43)c2)c2cnc(NC3CCCC3)nc21`, for which the growth inhibition was 76% (active) in experiment [1] and 100% (active) in experiment [4]. The inhibition in experiment [2] was 6%; in experiment [3] it was -2%. Moreover, the outcome in experiment [5], in experiment [6], in experiment [7] and in experiment [8] was inactive.

As to `CON=C1CCC(Cn2ccnc2)(c2ccc(Cl)cc2Cl)CC1` (stereo not given), the growth inhibition in experiment [1] is 56% (active); in experiment [4] it was 100% (active). Also, the inhibition in experiment [2] was 7%; in experiment [3], -5%. Besides, the outcome in experiment [5], in experiment [6], in experiment [7] and in experiment [8] was inactive.

As for `Cc1cccc2[nH]c(-c3ccc(-c4ccc(CN5CCN(CCN6CCOCC6)CC5)cc4)s3)nc12`, the growth inhibition in experiment [1] was 99% (active); in experiment [4], 100% (active). The inhibition in experiment [2] was 41%; in experiment [3], 3%. For the same compound, the outcome in experiment [5], in experiment [6], in experiment [7] and in experiment [8] was inactive.

Turning to `Cc1cc(N[C@@H](Cc2ccccc2)C(=O)NCc2cccc(F)c2)nc(NCCOc2ccccc2)n1`, the growth inhibition in experiment [1] is 7%; in experiment [4], 97% (active). The figures for the inhibition in experiment [2] and in experiment [3] were 0% and -3%, respectively. Moreover, the outcome in experiment [5], in experiment [6], in experiment [7] and in experiment [8] was inactive.

On to `COC(=O)c1cccc(C#CCCOCCCCCCNC[C@H](O)c2cc(Cl)c(N)c(Cl)c2)c1`, for which the growth inhibition in experiment [1] is 88% (active); in experiment [4], 97% (active). Besides, the results for the inhibition in experiment [2] and in experiment [3] were 12% and -3%, respectively. In addition, the result in experiment [5], in experiment [6], in experiment [7] and in experiment [8] was inactive.

In the case of `O=C(Nc1cccc(OCCN2CCCC2)c1)Nc1ccc(Cl)c(Cl)c1`, the growth inhibition in experiment [1] is 22%; in experiment [4], 98% (active). Also, the inhibition in experiment [2] was 3%; in experiment [3], -5%. For the same compound, the outcome in experiment [5], in experiment [6], in experiment [7] and in experiment [8] was inactive.

With `CCCN1CCC(NCc2cn(C)nc2-c2ccc(Oc3ccccc3)cc2)CC1`, the growth inhibition in experiment [1] is 44%; in experiment [4], 88% (active). The inhibition in experiment [2] was 34%; in experiment [3], -3%. The result in experiment [5], in experiment [6], in experiment [7] and in experiment [8] was inactive.

As for `Clc1ccc(-c2csc3ncnc(Cl)c23)cc1`, the growth inhibition was 95% (active) in experiment [1] and 94% (active) in experiment [4]. The inhibition in experiment [2] is -3%; in experiment [3], -6%. In addition, the result in experiment [5], in experiment [6], in experiment [7] and in experiment [8] was inactive.

For the compound `COc1ccc(-c2ccc(CNCc3ccccc3)cc2)cc1S(=O)(=O)NCCN1CCCC1`, the growth inhibition in experiment [1] is 76% (active); in experiment [4], 102% (active). Moreover, the inhibition is 36% in experiment [2] and -3% in experiment [3]. Moreover, the outcome in experiment [5], in experiment [6], in experiment [7] and in experiment [8] was inactive.

As for `O=C(Nc1ccc(Cn2ncc(N3CCCNCC3)c(Cl)c2=O)cc1)Nc1cc(F)cc(C(F)(F)F)c1`, the growth inhibition was 44% in experiment [1] and 101% (active) in experiment [4]. The inhibition in experiment [2] was 35%; in experiment [3], 4%. For the same compound, the result in experiment [5], in experiment [6], in experiment [7] and in experiment [8] was inactive.

On to `Cc1noc(C)c1-c1ccc2c(Nc3ccccc3C(C)(C)C)c(C(=O)NCc3ccc(C(F)(F)F)cc3)cnc2c1`, for which the growth inhibition in experiment [1] was 50% (active); in experiment [4], 99% (active). Besides, the inhibition in experiment [2] was 30%; in experiment [3], 0%. Moreover, the result in experiment [5], in experiment [6], in experiment [7] and in experiment [8] was inactive.

Take `O=C(/C=C/c1ccc(Cl)c(Cl)c1)NCCCCCN1CCCC(C(=O)Nc2cccc(Cl)c2)C1` (stereo not given): the growth inhibition in experiment [1] is 2%; in experiment [4] it was 99% (active). In addition, the results for the inhibition in experiment [2] and in experiment [3] were 41% and -2%, respectively. Besides, the result in experiment [5], in experiment [6], in experiment [7] and in experiment [8] was inactive.

Regarding `Cc1cc(N[C@@H](Cc2ccccc2)C(=O)Nc2ccccc2)nc(NCCc2ccccn2)n1`, the growth inhibition was 50% (active) in experiment [1] and 97% (active) in experiment [4]. The inhibition was -3% in experiment [2] and -1% in experiment [3]. In addition, the result in experiment [5], in experiment [6], in experiment [7] and in experiment [8] was inactive.

Regarding `COc1ccc(-c2cnc(N)c(-c3nc4ccc(Br)cc4[nH]3)c2)cc1`, the growth inhibition was 3% in experiment [1] and 100% (active) in experiment [4]. Besides, the inhibition is 42% in experiment [2] and 2% in experiment [3]. Moreover, the outcome in experiment [5], in experiment [6], in experiment [7] and in experiment [8] was inactive.

For the compound `Cc1ccccc1C1CCN(C2CCC(NC(=O)C3=Cc4ccccc4OC3)CC2)CC1` (stereo not given), the growth inhibition was 15% in experiment [1] and 91% (active) in experiment [4]. Also, the inhibition in experiment [2] is 26%; in experiment [3], -4%. In addition, the outcome in experiment [5], in experiment [6], in experiment [7] and in experiment [8] was inactive.

Consider `C[C@H](CNc1ccnc(Nc2ccc3[nH]c(=O)[nH]c3c2)n1)c1ccccc1`, for which the growth inhibition was -5% in experiment [1] and 100% (active) in experiment [4]. Moreover, the inhibition in experiment [2] is 61% (active); in experiment [3], -2%. Also, the outcome in experiment [5], in experiment [6], in experiment [7] and in experiment [8] was inactive.
